Source: PubChem BioAssay (several laboratories)
In the library only some 4.7% were active in any assay of this set; here they are far more common.
ALR inh – inhibitors of human sulfhydryl oxidase ALR | P55789 | purified ALR, DTT oxidation, H2O2 HRP-luminol luminescence | inhibition, % (concentration not given with the values) | actives 3.8% (n = 290,000);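 active means mean replicate inhibition above about 79%, with every replicate also reaching it, limit read from the data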
Target sequence (P55789 whole entry, looked up): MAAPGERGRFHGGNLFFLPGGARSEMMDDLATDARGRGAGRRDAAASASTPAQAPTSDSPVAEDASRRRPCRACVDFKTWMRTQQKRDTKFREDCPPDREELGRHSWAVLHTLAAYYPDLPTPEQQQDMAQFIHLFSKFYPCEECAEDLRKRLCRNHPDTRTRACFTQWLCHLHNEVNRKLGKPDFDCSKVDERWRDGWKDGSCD
Efflux pump inh – inhibitors of Candida antifungal efflux pumps expressed in yeast; S. cerevisiae Candida pump triplex, Nile Red efflux; inhibition, % at 10 µM; actives 0.44% (n = 330,000);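 active means plate passing quality check with inhibition over a set limit, or well fluorescence over plate mean plus 4 SD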;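 further: Nile Red retained in pooled yeast measured as flow cytometry median fluorescence; 0% = buffer negative control and 100% = Enniatin B positive control; higher means more Nile Red kept so more efflux inhibition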
SUMO HTRF inh – inhibitors of human SUMOylation (UBC9); HTRF SUMOylation assay, SAE1/SAE2 + UBC9, in vitro; inhibition, % at 35 µM; actives 0.36% (n = 290,000); in the data active means inhibition above about 50%, passing the limit was not always enough
Target sequence (P63279 whole entry, looked up): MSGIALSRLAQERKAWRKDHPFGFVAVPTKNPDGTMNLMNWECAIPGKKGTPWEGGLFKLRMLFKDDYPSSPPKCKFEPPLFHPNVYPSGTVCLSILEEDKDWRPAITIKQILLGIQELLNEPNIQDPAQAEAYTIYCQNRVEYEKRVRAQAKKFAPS
eIF4H FP inh – inhibitors of RNA binding by human eIF4H; eIF4H fluorescence polarization binding assay; inhibition, % at 35 µM; actives 0.94% (n = 290,000); AID 2012;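 further: calls also rest on retests at 20 µM and on dose response follow-up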
PABP FP inh – blocks human PABP binding to poly(A) RNA; AID 2014; fluorescence polarization; actives 1% (n = 290,000); inhibition, % at 35 µM; P11940;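 further: calls also rest on retests at 20 µM and on dose response follow-up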
MLLE-PAM2 inh – inhibitors of microRNA-mediated deadenylation, human PABP1 MLLE binding | inhibition, % at 20 µM | GST-MLLE / FITC-PAM2 fluorescence polarization | P11940 | actives 0.36% (n = 360,000); in the data active means inhibition above about 35%, passing the limit was not always enough;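 further: plate controls were DMSO wells with GST-MLLE for no effect and wells lacking GST-MLLE protein for full effect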
Yeast cmpd fluor – counter-screen for efflux pump inhibitors: compound fluorescence. shares compounds with Efflux pump inh. S. cerevisiae AD/pABC3, flow cytometry. fluorescence ratio to DMSO, % at 10 µM. actives 4% (n = 1,700). AID 588517;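 active means fluorescence ratio to DMSO above its plate's cutoff, the plate mean ratio plus 5 SD, cut at about 210% in these data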;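 further: unstained yeast with no Nile Red so the signal is compound autofluorescence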
Mdr1 pump inh – blocks the Candida albicans Mdr1 efflux pump in yeast; S. cerevisiae AD/CaMDR1, Nile Red efflux, flow cytometry; shares compounds with Efflux pump inh; inhibition, % at 10 µM; actives 1% (n = 1,700); in the data active means inhibition above about 26%;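 further: 0% = DMSO vehicle and 100% = reference inhibitor; higher means more Nile Red retained so more efflux inhibition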
CaCdr2 efflux inh – blocks the Candida albicans Cdr2 efflux pump in yeast | actives 4% (n = 1,700) | shares compounds with Efflux pump inh | Nile Red retention ratio vs DMSO, % at 10 µM | S. cerevisiae AD/CaCDR2, Nile Red retention, flow cytometry | AID 588520; in the data active means Nile Red retention ratio vs DMSO above about 190%;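 further: higher ratio means more blocking of Cdr2 efflux of the dye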
CaCdr1 efflux inh – blocks the Candida albicans Cdr1 efflux pump in yeast; shares compounds with Efflux pump inh; actives 1% (n = 1,700); inhibition, % at 10 µM; S. cerevisiae AD/CaCDR1, Nile Red efflux, flow cytometry;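 active means inhibition above the screen-wide mean plus twice its standard deviation, cut at about 32% in these data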
Starred values were filed as active, the others as inactive; ? = inconclusive; · = not tested or not shown. Unless noted, how the calls were made is not given here.

SMILES | ALR inh | Efflux pump inh | SUMO HTRF inh | eIF4H FP inh | PABP FP inh | MLLE-PAM2 inh | Yeast cmpd fluor | Mdr1 pump inh | CaCdr2 efflux inh | CaCdr1 efflux inh
CC1(C)CC2(C)CC(=O)C1C(C(=O)O)C2C(=O)O (stereo not given) | · | · | · | · | · | 3 | · | · | · | ·
O=C(CCCN1C(=O)/C(=C/c2ccccc2Cl)SC1=S)NNC(=O)c1ccc(Cl)cc1 | -6 | 0.6* | 27 | 0 | -16 | -23 | 98 | 0 | 100 | 0
Cc1ccc(NC(=S)NN(C)c2nc(C)cnc2C)cc1 | 12 | 9.6* | -10 | -5 | -2 | 23 | 89 | 0 | 108 | 0
CCN(CC)S(=O)(=O)c1ccc(N2CCOCC2)c(NC(=O)CCC2CCCCC2)c1 | 1 | 13* | -7 | 4 | 20 | 39* | 101 | 0 | 94 | 0
COc1ccc(-c2nc(CC(=O)O)cs2)cc1OC | 1 | 0 | 36 | -13 | 8 | · | · | · | · | ·
Cn1c(=O)c2c(SCC(=O)NCC3CCCO3)nc(-c3ccccc3Cl)nc2n(C)c1=O (stereo not given) | -2 | 0.8* | 9 | -16 | 2 | 8 | 81 | 0 | 87 | 0
Cc1ccc(C(=O)NCCc2n[nH]c(=S)n2C)cc1 | 3 | 0 | 13 | -4 | 4 | -8 | · | · | · | ·
COc1ccc(OC)c(NC(=O)C2CCN(S(=O)(=O)c3ccc4c(c3)CC(C)N4C(C)=O)CC2)c1 (stereo not given) | -9 | 0 | 14 | -11 | 8 | -14 | · | · | · | ·
CCCCCCCCn1ccc(=N)cc1 | -2 | 0.8* | 12 | -12 | -3 | -10 | 97 | 0 | 108 | 0
CCC(CC)N1CCN(C(=O)c2cc(OC)c(OC)c(OC)c2)CC1 | -7 | 0 | 18 | 2 | 6 | -3 | · | · | · | ·
O=C(O)CNS(=O)(=O)c1ccc2c3c(cccc13)C(=O)N2 | -47 | 0.7* | 38 | 34 | 44 | -8 | 111 | 0 | 100 | 0
CC1C(c2ccccc2)=Nn2c(=O)n(-c3ccccc3)c(=O)n21 (stereo not given) | · | · | · | · | · | 3 | · | · | · | ·
CCCCNC(=O)OCC(CC)NC(=O)OC(C)C (stereo not given) | -1 | 1.9* | 23 | -6 | -12 | 4 | 101 | 0 | 106 | 0
O=C(O)c1cccc(CN2C(=O)CSC2=O)c1 | -1 | 0.9* | 12 | 8 | 8 | 7 | 84 | 0 | 87 | 0
NS(=O)(=O)c1ccc(CCNC(=O)Nc2ccc(Cl)c(Cl)c2)cc1 | -2 | 1.4* | 21 | 0 | 20 | 6 | 183 | 0 | 101 | 0
O=C(O)C(Cc1cccs1)c1cccs1 (stereo not given) | · | · | · | · | · | 12 | · | · | · | ·
NS(=O)(=O)c1ccc(NC(=O)CSc2nnc(Cc3cccs3)n2-c2ccccc2)cc1 | -4 | 0 | -11 | -10 | -3 | -16 | 104 | 0 | 97 | 0
C[C@@H]1CC[C@]2(C(=O)O)CC[C@]3(C)C(=CCC4[C@]56CC[C@@](O)(OC5)C(C)(C)C6CC[C@]43C)C2[C@H]1C (stereo not given in full) | · | 1.4* | · | · | · | -14 | 104 | 0 | 204* | 0
O=C(Cc1ccc(F)cc1)Nc1ccc(S(=O)(=O)N2CCCCC2)cc1 | -35 | 0 | -5 | -5 | -5 | 1 | · | · | · | ·
CCCCSC1=N/C(=C/c2ccsc2)C(=O)N1c1ccccc1 | -2 | 5.8* | -13 | 0 | 5 | 4 | 105 | 0 | 93 | 0
C#CCOc1ccccc1CNC1CCN(Cc2ccccc2)CC1 | · | 0 | 29 | 16 | 22 | -13 | · | · | · | ·
CCOC(=O)N1CCN(C(=O)COC(=O)c2cc(C)ccc2C)CC1 | -3 | 0 | · | · | · | 0 | · | · | · | ·
CC1=C(C(=O)Nc2ccccc2)C(c2cccc([N+](=O)[O-])c2)Nc2nc3ccccc3n21 (stereo not given) | 4 | 1.4* | 25 | -9 | -10 | -8 | 109 | 0 | 109 | 0
COc1cccc(NC(=S)N2CCN(c3ccccn3)CC2)c1 | -5 | 16* | 2 | -4 | -10 | -110 | 100 | 0 | 107 | 0
COc1ccc(OCc2cc(C(=O)NC(C)Cc3ccccn3)no2)c(Cl)c1 (stereo not given) | -1 | 1.6* | -1 | -3 | 7 | 3 | 108 | 0 | 96 | 0
SMILES | ALR inh | Efflux pump inh | SUMO HTRF inh | eIF4H FP inh | PABP FP inh | MLLE-PAM2 inh | Yeast cmpd fluor | Mdr1 pump inh | CaCdr2 efflux inh | CaCdr1 efflux inh
CCN1/C(=C/c2ccc3cc(C)ccc3[n+]2CC)Sc2ccccc21 | 22 | 3.0* | -18 | 10 | 16 | -189 | · | 5 | 143 | 2
N#C/C(=C\c1cc(Cl)c(OCc2ccc(Cl)cc2)c(Cl)c1)C(N)=O | 2 | 0 | 16 | -4 | 12 | · | · | · | · | ·
COc1ccc(OCc2cc(C(=O)N(C)C3CCOC3)no2)c(Cl)c1 (stereo not given) | -1 | 0 | -2 | -1 | -3 | 7 | 90 | 0 | 94 | 0
C/C=C(/CCC1NCCc2c1[nH]c1ccccc21)[Si](C)(C)C (stereo not given) | · | · | · | · | · | -41 | · | · | · | ·
CC(=O)Nc1ccc(NC(=S)NC(=O)C2CCCC2)cc1 | -5 | 0 | -4 | -8 | -5 | 28 | · | · | · | ·
CCCNC(=O)C1(C)CCCN(Cc2ccccc2C#N)C1 (stereo not given) | · | · | · | · | · | -17 | · | · | · | ·
COC(=O)[C@@H](NC(=O)c1ccc(OC2CCN(Cc3ccccn3)CC2)cc1)C(C)C | 22 | 0 | 7 | 3 | -7 | -2 | · | · | · | ·
OC(COCc1cccs1)CN1CCN(c2cccc(C(F)(F)F)c2)CC1 (stereo not given) | -1 | 6.8* | -13 | 4 | -7 | 13 | 106 | 0 | 112 | 0
S=C(NCC1CCCO1)N1CCc2ccccc2C1 (stereo not given) | -4 | 0 | -7 | -9 | -4 | -129 | 95 | 0 | 89 | 0
CCN(C(=O)CSc1nnc2ccccn12)c1c(N)n(Cc2ccccc2)c(=O)[nH]c1=O | -7 | 5.8* | -3 | -1 | 49 | -3 | 77 | 0 | 91 | 0
O=C1NC(=O)C2(CCCC2c2ccccc2)N1 (stereo not given) | · | · | · | · | · | -10 | · | · | · | ·
COC(=O)/C=C1\SC(=NC(=O)c2ccc(-c3ccccc3)cc2)NC1=O | 1 | 0 | · | · | · | 28 | · | · | · | ·
COc1ccc(NC(=O)CSc2nnc(Cc3cccs3)n2-c2ccc(C)cc2)cc1 | -9 | 0 | -16 | -5 | 2 | -48 | 97 | 0 | 97 | 0
CC[n+]1c(/C=C/C=C/N(C(C)=O)c2ccccc2)sc2cc(OC)ccc21 | ? | 3.5* | -6 | ? | 10 | · | 346* | 2 | 123 | 1
